A word on the AC50: it is the concentration giving half of the maximal activity seen.

Values joined by “and” are separate entries in the source; they are usually repeats but may differ in a detail not shown here. Equal entries are not always repeated. Where a structure was tested more than once in an assay, its records may differ in their call. Active and inactive are the calls of the source. How the source made its calls: active means hit-call score of the fitted dose curve at least 0.9, where 1 is the maximum; inactive means score below 0.9.

For seven compounds, outcome and AC50 results are on record in PubChem BioAssay (EPA / NIEHS).

Read-out in test [1]: Vascular cell adhesion molecule 1 (VCAM1), VCAM1 (gene 7412)
Description: BSK_4H_VCAM1: BioMAP Diversity Plus: 4H Assay for Vascular cell adhesion molecule 1 (VCAM1) Biomarker Activity (AID 2283033).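 On outcome: cell-surface VCAM-1 protein measured by ELISA.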 Particulars: primary human endothelial cells (HUVEC); actives raise or lower the signal. The method in brief:
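In this human endothelial (HUVEC) system, biomarker ELISA was run 24 h after compound addition, and total protein in parallel wells was assessed by SRB at 560 nm; DMSO served as negative control.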

Read-out in test [2]: Interferon-gamma inducible Protein 10 (IP10), CXCL10 (gene 3627)
The test is described as follows: BSK_BE3C_IP10: BioMAP Diversity Plus: BE3C Assay for Interferon-gamma inducible Protein 10 (IP10) Biomarker Activity (AID 2283034). Particulars: primary human bronchial epithelial cells; actives raise or lower the signal. The method in brief: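 BE3C cells (human bronchial epithelial, primary); 24 h exposure; ELISA for IP-10; DMSO-referenced bidirectional fit.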

Read-out in test [3]: Transforming growth factor beta 1 (TGFb1), TGFB1 (gene 7040)
Description: BSK_BE3C_TGFb1: BioMAP Diversity Plus: BE3C Assay for Transforming growth factor beta 1 (TGFb1) Biomarker Activity (AID 2283036;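 on outcome: TGF-b1 protein level measured by ELISA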). Particulars: primary human bronchial epithelial cells; actives raise or lower the signal. The method in brief: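 TGF-b1 measured via ELISA, 24 h after chemical dosing of human bronchial epithelial cells (BE3C). Overt cytotoxicity assessed in parallel by SRB (0.1%, TCA-fixed, 560 nm); analysis bidirectional relative to DMSO.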

Read-out in test [4]: Plasminogen activator inhibitor-1 (PAI1), SERPINE1 (gene 5054)
Description: BSK_BE3C_PAI1: BioMAP Diversity Plus: BE3C Assay for Plasminogen activator inhibitor-1 (PAI1) Biomarker Activity (AID 2283037). Particulars: primary human bronchial epithelial cells; actives raise or lower the signal. In outline:
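In this multiplexed primary-cell system, bronchial epithelial cells receive test chemical and are sampled at 24 h. PAI-1 is read by ELISA, with DMSO serving as negative control for bidirectional fitting.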

Read-out in test [5]: urokinase plasminogen activator (uPA), PLAU (gene 5328)
The test is described as follows: BSK_BE3C_uPA: BioMAP Diversity Plus: BE3C Assay for urokinase plasminogen activator (uPA) Biomarker Activity (AID 2283038).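 On outcome: uPA protein level quantified by ELISA in cell cultures; uPA read one day after compound addition.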 The note with it: primary human bronchial epithelial cells; actives raise or lower the signal. The method in brief:
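ELISA read-out of uPA in human lung primary bronchial epithelial cultures, 24 h post-dosing. Gain or loss of signal fitted bidirectionally relative to DMSO baseline; cytotoxicity checked in parallel cultures via SRB total protein stain.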

Read-out in test [6]: Urokinase-type plasminogen activator receptor (uPAR), PLAUR (gene 5329)
The test is described as follows: BSK_BE3C_uPAR: BioMAP Diversity Plus: BE3C Assay for Urokinase-type plasminogen activator receptor (uPAR) Biomarker Activity (AID 2283039).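 On outcome: uPAR protein level measured by ELISA on the cells; cells exposed to compound for one day before measurement.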 The note with it: primary human bronchial epithelial cells; actives raise or lower the signal. The method in brief:
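Chemically treated human bronchial epithelial cells (lung primary) are assayed for uPAR by ELISA after 24 h, with data fitted in both directions using DMSO as negative control.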

Read-out in test [7]: Interleukin-6 (IL6), IL6 (gene 3569)
The test is described as follows: BSK_CASM3C_IL6: BioMAP Diversity Plus: CASM3C Assay for Interleukin-6 (IL6) Biomarker Activity for (AID 2283040). Particulars: primary human coronary artery smooth muscle cells; actives raise or lower the signal.

Read-out in test [8]: Tissue plasminogen activator (tPA), PLAT (gene 5327)
The test is described as follows: BSK_BE3C_tPA: BioMAP Diversity Plus: BE3C Assay for Tissue plasminogen activator (tPA) Biomarker Activity (AID 2283041).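 On outcome: tPA level quantified by ELISA one day after compound addition.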 The note with it: primary human bronchial epithelial cells; actives raise or lower the signal. In outline:
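Using human lung primary bronchial epithelial cells, tPA was measured by ELISA 24 h after dosing; data fitted relative to DMSO.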

Read-out in test [9]: Interleukin-8 (IL8), CXCL8 (gene 3576)
The test is described as follows: BSK_CASM3C_IL8: BioMAP Diversity Plus: CASM3C Assay for Interleukin-8 (IL8) Biomarker Activity (AID 2283042).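 Further: IL-8 protein level quantified by ELISA.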 The note with it: primary human coronary artery smooth muscle cells; actives raise or lower the signal.

Read-out in test [10]: Human Leukocyte Antigen - DR isotype (HLADR), HLA-DRA (gene 3122)
Description: BSK_CASM3C_HLADR: BioMAP Diversity Plus: CASM3C Assay for Human Leukocyte Antigen - DR isotype (HLADR) Biomarker Activity (AID 2283043).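 Further: cell-surface HLA-DR protein level quantified by ELISA.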 Particulars: primary human coronary artery smooth muscle cells; actives raise or lower the signal.

Read-out in test [11]: Macrophage colony-stimulating factor (MCSF), CSF1 (gene 1435)
The test is described as follows: BSK_CASM3C_MCSF: BioMAP Diversity Plus: CASM3C Assay for Macrophage colony-stimulating factor (MCSF) Biomarker Activity (AID 2283044).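 Further: M-CSF protein amount quantified by ELISA after 24 h exposure.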 The note with it: primary human coronary artery smooth muscle cells; actives raise or lower the signal.

Read-out in test [12]: Low-density lipoprotein receptor (LDLR), LDLR (gene 3949)
The test is described as follows: BSK_CASM3C_LDLR: BioMAP Diversity Plus: CASM3C Assay for Low-density lipoprotein receptor (LDLR) Biomarker Activity (AID 2283045).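 Further: LDLR protein level on the cell surface quantified by ELISA.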 The note with it: primary human coronary artery smooth muscle cells; actives raise or lower the signal.

Read-out in test [13]: Monocyte Chemoattractant Protein-1 (MCP1), CCL2 (gene 6347)
Description: BSK_CASM3C_MCP1: BioMAP Diversity Plus: CASM3C Assay for Monocyte Chemoattractant Protein-1 (MCP1) Biomarker Activity (AID 2283046).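 Further: MCP-1 level quantified by ELISA 24 h after dosing.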 Particulars: primary human coronary artery smooth muscle cells; actives raise or lower the signal.

A short description of test [14]: BSK_CASM3C_Proliferation: Cell Proliferation Assessment in the BioMAP Diversity Plus: CASM3C Assay (AID 2283047).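 Further: sulforhodamine B total protein stain as relative cell number at 560 nm; sub-confluent cells exposed 48 h before staining; fitted both ways against DMSO so gain or loss of cell number.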 The note with it: primary human coronary artery smooth muscle cells.
Read-out in test [15]: Monokine induced gamma interferon (MIG), CXCL9 (gene 4283)
Description: BSK_CASM3C_MIG: BioMAP Diversity Plus: CASM3C Assay for Monokine induced gamma interferon (MIG) Biomarker Activity (AID 2283048).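 Further: MIG protein level measured by ELISA.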 The note with it: primary human coronary artery smooth muscle cells; actives raise or lower the signal.

Read-out in test [16]: serum amyloid A (SAA), SAA1 (gene 6288)
The test is described as follows: BSK_CASM3C_SAA: BioMAP Diversity Plus: CASM3C Assay for serum amyloid A (SAA) Biomarker Activity (AID 2283049).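 Further: SAA protein level quantified by ELISA.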 The note with it: primary human coronary artery smooth muscle cells; actives raise or lower the signal.

The nature of test [17]: BSK_CASM3C_SRB: Viability Assessment in the BioMAP Diversity Plus: CASM3C Assay (AID 2283050).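 Further: total protein by SRB staining as cytotoxicity measure in parallel cultures.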 The note with it: primary human coronary artery smooth muscle cells.
Read-out in test [18]: Thrombomodulin, THBD (gene 7056)
Description: BSK_CASM3C_Thrombomodulin: BioMAP Diversity Plus: CASM3C Assay for Thrombomodulin Biomarker Activity (AID 2283051).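 Further: thrombomodulin protein level measured by ELISA 24 h after dosing.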 The note with it: primary human coronary artery smooth muscle cells; actives raise or lower the signal.

Read-out in test [19]: Monokine induced gamma interferon (MIG), CXCL9 (gene 4283)
The test is described as follows: BSK_BE3C_MIG: BioMAP Diversity Plus: BE3C Assay for Monokine induced gamma interferon (MIG) Biomarker Activity (AID 2283035).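 On outcome: MIG protein measured by ELISA in BE3C cultures after 24 h of dosing.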 Particulars: primary human bronchial epithelial cells; actives raise or lower the signal. The method in brief:
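Dose cells (human primary bronchial epithelial), incubate 24 h, quantify MIG by ELISA, then fit concentration–response in both directions relative to DMSO control.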

Read-out in test [20]: Human Leukocyte Antigen - DR isotype (HLADR), HLA-DRA (gene 3122)
Description: BSK_BE3C_HLADR: BioMAP Diversity Plus: BE3C Assay for Human Leukocyte Antigen - DR isotype (HLADR) Biomarker Activity (AID 2283032). The note with it: primary human bronchial epithelial cells; actives raise or lower the signal. In outline: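 BioMAP BE3C format: human bronchial epithelium, 24 h compound treatment, ELISA detection of HLA-DR, with bidirectional analysis relative to DMSO.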

Take `CC(C)(C)C(O)(CCc1ccc(Cl)cc1)Cn1cncn1` (stereo unspecified): the result in [1], in test [2], in [3], in test [4], in test [5] and in test [6] was inactive. Further, the result in test [7], in [8], in test [9], in test [10], in [11] and in test [12] was inactive. For the same compound, the outcome in [13], in test [14], in test [15], in test [16], in [17] and in test [18] was inactive.
Take `O=C(N[C@H](c1ccccc1)[C@@H]1CN2CCC1CC2)c1c(Cl)ccc(C(F)(F)F)c1Cl`: the outcome in test [1], in test [7], in test [9], in [10], in test [11] and in test [13] was inactive. Further, the result in test [15], in test [16], in test [17] and in [18] was inactive. Besides, the AC50 is 21.9 µM (active) in test [2]; 49 µM (active) in test [19]; 22.4 µM (active) in [5]; 34.5 µM (active) in test [6]; 29.7 µM (active) in test [8]; 25 µM (active) in test [12]. Moreover, the AC50 in [14] is 25.2 µM (active).
`COc1cc(C=O)cc2c1[C@H](COC(N)=O)[C@]1(OC(C)=O)ON2C[C@H]2[C@@H]1N2C(C)=O`: the AC50 is 1.74 µM (active) in [20]; 13.4 µM (active) in test [1]; 9.98 µM (active) in test [19]; 7.92 µM (active) in test [5]; 6.18 µM (active) in [6]; 6.63 µM (active) in test [7]. In addition, the AC50 in test [8] was 2.11 µM (active); in test [9], 3.6 µM (active); in test [10] it was 1.18 µM (active); in [11], 1.3 µM (active); in [12], 3.91 µM (active); in test [13], 4.5 µM (active). In addition, the AC50 was 0.485 µM (active) in [14]; 3.59 µM (active) in test [15]; 4.54 µM (active) in test [16]; 3.7 µM (active) in test [17]; 0.224 µM (active) in test [18].
As to `CCNS(=O)(=O)C(F)(F)C(F)(F)C(F)(F)C(F)(F)C(F)(F)C(F)(F)C(F)(F)C(F)(F)F`, the AC50 in [1] is 19.3 µM (active) and 16.9 µM (active) and 25.2 µM (active); in [2] it was 13.9 µM (active) and 21.1 µM (active) and 14 µM (active); in test [3], 12 µM (active); in test [5] it was 41.5 µM (active); in [6] it was 21.2 µM (active) and 30 µM (active); in [8], 13 µM (active). The AC50 in test [9] was 17 µM (active); in test [10] it was 8.6 µM (active); in test [18], 24.6 µM (active). The result in test [5], in [6], in test [7], in test [8], in [9] and in [10] was inactive. In addition, the outcome in test [11], in test [12], in test [13], in test [14], in test [15] and in test [16] was inactive. For the same compound, the result in [17] and in [18] was inactive.
Regarding `OCCCl`, the result in [20], in test [1], in test [3], in test [5], in [6] and in test [7] was inactive. The outcome in [8], in [9], in test [10], in [11], in test [12] and in test [13] was inactive. Further, the result in [14], in test [15], in test [16], in [17] and in [18] was inactive.
`CC(C)COC(=O)c1ccccc1C(=O)OCC(C)C`: the result in test [20], in test [19], in test [5], in [6], in test [7] and in test [8] was inactive. Besides, the outcome in test [9], in test [10], in test [11], in test [12], in [13] and in [14] was inactive. The outcome in [15], in test [16] and in test [17] was inactive. In addition, the AC50 is 14.1 µM (active) in test [1] and 20 µM (active) in [18].
For the compound `CCCCCOC(=O)c1ccccc1C(=O)OCCCCC`, the result in [20], in [3], in [5], in test [6], in test [7] and in [8] was inactive. The result in test [9], in test [10], in test [11], in [12], in test [13] and in test [14] was inactive. Further, the result in test [15], in test [16] and in [17] was inactive. Further, the figures for the AC50 in [1] and in test [18] were 18.5 µM (active) and 15.6 µM (active), respectively.
